# Assay results reported in the supplement of paper PMC12282887.
# ± gives the standard deviation of the averaged measurements.
# What was measured:
# Experiment in all cases: promoter activity interaction Z-score (Lux/OD deviation from empty-vector control); higher = stronger promoter induction by the compound
# [1] = test system: E. coli BW25113 acrABp lux reporter
# Summary of the method: (§1)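 E. coli BW25113, as wild type or one of three single-gene deletion strains, carried low-copy luxCDABE promoter reporters and grew in 40 µl LB Lennox in 384-well plates at 37°C, with OD600 and luminescence read every 30 min for 12 h. Each compound was run at four 1:2 dilutions in biological duplicates, integration spanned 0–8 h for wild type and 1–9 h for deletion strains, and wells under 10% of the median growth value were dropped. The score is the Z-transformed residual of growth-normalised luminescence fitted against a control.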
# [2] = test system: E. coli BW25113 ompFp lux reporter
# Summary of the method: as §1
# [3] = test system: E. coli BW25113 robp lux reporter
# Summary of the method: as §1
# [4] = test system: E. coli BW25113 soxSp lux reporter
# Summary of the method: as §1
# [5] = test system: E. coli BW25113 tolCp lux reporter
# Summary of the method: as §1
# [6] = 0.038 µg/ml, genetic background: wild type
# [7] = 0.038 µg/ml, genetic background: ΔmarA
# [8] = 0.038 µg/ml, genetic background: Δrob
# [9] = 0.038 µg/ml, genetic background: ΔsoxS
# [10] = 0.076 µg/ml, genetic background: wild type
# [11] = 0.076 µg/ml, genetic background: ΔmarA
# [12] = 0.076 µg/ml, genetic background: Δrob
# [13] = 0.076 µg/ml, genetic background: ΔsoxS
# [14] = 0.15 µg/ml, genetic background: wild type
# [15] = 0.15 µg/ml, genetic background: ΔmarA
# [16] = 0.15 µg/ml, genetic background: Δrob
# [17] = 0.15 µg/ml, genetic background: ΔsoxS
# [18] = 0.3 µg/ml, genetic background: wild type
# [19] = 0.3 µg/ml, genetic background: ΔmarA
# [20] = 0.3 µg/ml, genetic background: Δrob
# [21] = 0.3 µg/ml, genetic background: ΔsoxS
smiles,measurement,setting,value
Cc1c(N)nc([C@H](CC(N)=O)NC[C@H](N)C(N)=O)nc1C(=O)N[C@H](C(=O)N[C@H](C)[C@@H](O)[C@H](C)C(=O)N[C@H](C(=O)NCCc1nc(-c2nc(C(=O)NCCC[S+](C)C)cs2)cs1)[C@@H](C)O)[C@@H](OC1OC(CO)C(O)C(O)C1OC1OC(CO)C(O)C(OC(N)=O)C1O)c1cnc[nH]1 (some centres not stated) [Bleomycin],promoter activity interaction Z-score,[1]; [6],-0.161 ± 0.17
same,promoter activity interaction Z-score,[1]; [7],-0.308 ± 0.65
same,promoter activity interaction Z-score,[1]; [8],0.154 ± 0.043
same,promoter activity interaction Z-score,[1]; [9],-0.147 ± 0.084
same,promoter activity interaction Z-score,[1]; [10],0.266 ± 0.09
same,promoter activity interaction Z-score,[1]; [11],0.659 ± 0.35
same,promoter activity interaction Z-score,[1]; [12],0.241 ± 0.055
same,promoter activity interaction Z-score,[1]; [13],0.604 ± 0.2
same,promoter activity interaction Z-score,[1]; [14],0.326 ± 0.0054
same,promoter activity interaction Z-score,[1]; [15],1.11 ± 0.37
same,promoter activity interaction Z-score,[1]; [16],0.351 ± 0.064
same,promoter activity interaction Z-score,[1]; [17],0.996 ± 0.83
same,promoter activity interaction Z-score,[1]; [18],2.43
same,promoter activity interaction Z-score,[2]; [6],-0.37 ± 0.33
same,promoter activity interaction Z-score,[2]; [7],-0.165 ± 0.44
same,promoter activity interaction Z-score,[2]; [8],0.0421 ± 0.23
same,promoter activity interaction Z-score,[2]; [9],-0.165 ± 0.021
same,promoter activity interaction Z-score,[2]; [10],0.414 ± 0.11
same,promoter activity interaction Z-score,[2]; [11],0.695 ± 0.073
same,promoter activity interaction Z-score,[2]; [12],0.642 ± 1
same,promoter activity interaction Z-score,[2]; [13],1.16 ± 0.21
same,promoter activity interaction Z-score,[2]; [14],0.0111 ± 0.27
same,promoter activity interaction Z-score,[2]; [15],1.52 ± 0.35
same,promoter activity interaction Z-score,[2]; [16],1.13 ± 1.2
same,promoter activity interaction Z-score,[2]; [17],0.608 ± 0.26
same,promoter activity interaction Z-score,[2]; [18],1.05
same,promoter activity interaction Z-score,[3]; [6],-0.227 ± 0.48
same,promoter activity interaction Z-score,[3]; [7],-0.244 ± 0.084
same,promoter activity interaction Z-score,[3]; [8],0.0423 ± 0.14
same,promoter activity interaction Z-score,[3]; [9],0.189 ± 0.027
same,promoter activity interaction Z-score,[3]; [10],0.47 ± 0.17
same,promoter activity interaction Z-score,[3]; [11],0.568 ± 0.18
same,promoter activity interaction Z-score,[3]; [12],-0.134 ± 0.47
same,promoter activity interaction Z-score,[3]; [13],0.996 ± 0.081
same,promoter activity interaction Z-score,[3]; [14],-0.644 ± 0.27
same,promoter activity interaction Z-score,[3]; [15],0.509 ± 0.081
same,promoter activity interaction Z-score,[3]; [16],-0.728 ± 0.72
same,promoter activity interaction Z-score,[3]; [17],-0.1 ± 0.21
same,promoter activity interaction Z-score,[3]; [18],0.543 ± 1.9
same,promoter activity interaction Z-score,[3]; [19],0.142
same,promoter activity interaction Z-score,[4]; [6],-0.0441 ± 0.22
same,promoter activity interaction Z-score,[4]; [7],0.0426 ± 0.088
same,promoter activity interaction Z-score,[4]; [8],0.0195 ± 0.2
same,promoter activity interaction Z-score,[4]; [9],0.0402 ± 0.048
same,promoter activity interaction Z-score,[4]; [10],0.138 ± 0.019
same,promoter activity interaction Z-score,[4]; [11],0.214 ± 0.083
same,promoter activity interaction Z-score,[4]; [12],-0.00506 ± 0.02
same,promoter activity interaction Z-score,[4]; [13],0.485 ± 0.32
same,promoter activity interaction Z-score,[4]; [14],-0.0277 ± 0.085
same,promoter activity interaction Z-score,[4]; [15],0.277 ± 0.053
same,promoter activity interaction Z-score,[4]; [16],0.343 ± 0.13
same,promoter activity interaction Z-score,[4]; [17],0.655 ± 0.09
same,promoter activity interaction Z-score,[4]; [18],0.33 ± 0.25
same,promoter activity interaction Z-score,[4]; [19],0.209 ± 0.081
same,promoter activity interaction Z-score,[4]; [20],0.169 ± 0.11
same,promoter activity interaction Z-score,[4]; [21],0.215
same,promoter activity interaction Z-score,[5]; [6],-0.575 ± 0.29
same,promoter activity interaction Z-score,[5]; [7],-0.641 ± 1.1
same,promoter activity interaction Z-score,[5]; [8],-0.352 ± 0.023
same,promoter activity interaction Z-score,[5]; [9],-0.761 ± 0.52
same,promoter activity interaction Z-score,[5]; [10],0.286 ± 0.074
same,promoter activity interaction Z-score,[5]; [11],-0.211 ± 0.3
same,promoter activity interaction Z-score,[5]; [12],-0.79 ± 0.62
same,promoter activity interaction Z-score,[5]; [13],0.828 ± 0.64
same,promoter activity interaction Z-score,[5]; [14],-0.851 ± 0.45
same,promoter activity interaction Z-score,[5]; [15],0.213 ± 1.1
same,promoter activity interaction Z-score,[5]; [16],0.777 ± 1.4
same,promoter activity interaction Z-score,[5]; [17],0.0492 ± 0.52
same,promoter activity interaction Z-score,[5]; [18],0.571 ± 0.23
same,promoter activity interaction Z-score,[5]; [19],0.356
same,promoter activity interaction Z-score,[5]; [20],-0.851 ± 0.56
same,promoter activity interaction Z-score,[5]; [21],1.73 ± 0.26
